The source of these data is PubChem BioAssay (Tox21).

Values joined by “and” are separate entries in the source; they are usually repeats but may differ in a detail not shown here. Equal values may be shown once. Results filed as inconclusive are left out. Where a structure was tested more than once in an assay, its records may differ in their call. Active and inactive are the calls of the source. Unless noted, calls come from the whole dose curve; as a rule, active = well fitted curve in the direction sought with a large enough effect in the repeat runs; inconclusive = weak or mixed curves; inactive = no such curve, though single readings can be large; an effect the other way counts as inactive or inconclusive.

Assay [1] in a line: qHTS assay to identify small molecule agonists of the vitamin D receptor (VDR) signaling pathway - cell viability counter screen (AID 743224). Note: nearly all actives have a fitted effect of over 50% in size. Put shortly:
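Plated VDR-bla cells (4 h, 37C) received compound, incubated 16 h, then LiveBLAzer substrate 2 h RT; CellTiter-Glo added afterwards, luminescence read at 30 min.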

Assay [2] can be described thus: qHTS assay to identify small molecule antagonists of the vitamin D receptor (VDR) signaling pathway - cell viability counter screen (AID 743225). Note: nearly all actives have a fitted effect of over 50% in size. Put shortly: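 Cells (VDR-UAS-bla HEK 293T) are plated, rested 4 h at 37C, dosed with compound and 3 nM final 1-alpha,25-dihydroxy vitamin D3, and incubated 16 h. Viability is taken from CellTiter-Glo luminescence in the reporter wells.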
(In general: In qHTS, concentration-response curves come from the screen itself.)

A short description of assay [3]: qHTS assay to identify small molecule agonists of the NFkB signaling pathway (AID 1159509; active = well fitted curve in the direction sought with a large enough effect in the signal ratio in the repeat runs, not every such curve was filed as active; the % refers to the signal ratio). Put shortly:
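After overnight attachment, reporter cells received test compounds, DMSO or positive controls and were incubated 5 hr at 37 C. FRET substrate was then added for 1.5 hr at room temperature before dual-emission fluorescence reading.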

The nature of assay [4]: qHTS assay to identify small molecule agonists of the NFkB signaling pathway - cell viability counter screen (AID 1159515; calls by dose curve; note: nearly all actives have a fitted effect of over 55% in size). Put shortly: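 Using the same wells as the NFkB reporter read, ME-180 NFkB-bla cells given compounds for 5 hr were assessed for viability via CellTiter-Glo, with luminescence taken after a 30 min room-temperature incubation.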
Assay [5] in a line: qHTS assay to identify small molecule agonists of the endoplasmic reticulum stress response signaling pathway (AID 1159516; active = well fitted activation curve with a large enough effect in the signal ratio in the repeat runs, not every such curve was filed as active; the % refers to the signal ratio). In short, it runs like this:
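An ESRE-bla HeLa cell assay: compounds were pin-transferred from DMSO onto overnight-plated cells and left 5 hr at 37 C. Substrate was then loaded for 2 hr at room temperature before reading fluorescence at 460 nm and 530 nm.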

The nature of assay [6]: qHTS assay to identify small molecule agonists of the endoplasmic reticulum stress response signaling pathway - cell viability counter screen (AID 1159517; calls by dose curve;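 note: HeLa cells carrying an ER stress response element beta-lactamase reporter; nearly all actives have a fitted effect of over 50% in size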). Put shortly: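 Counter-screen wells were identical to the reporter wells. Cells were plated at 1,500 per well and dosed for 5 hr, then read for luminescence 30 min after CellTiter-Glo addition.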
The nature of assay [7]: qHTS assay to identify small molecule antagonists of the retinoid-related orphan receptor gamma (ROR-gamma) signaling pathway - cell viability counter screen (AID 1159520). Note: nearly all actives have a fitted effect of over 50% in size. Note: potency is the fitted concentration of half-maximal effect. In short, it runs like this: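 Tet-on ROR gamma CHO cells were given compounds for 2 hr, then doxycycline hyclate at 1 uM final, and incubated 16 hr at 37 C. Viability was measured as ATP content by CellTiter-Glo luminescence.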

For assay [8], the target named is Nuclear receptor ROR-gamma (Homo sapiens) (UniProt P51449). The assay is described as follows: qHTS assay to identify small molecule antagonists of the retinoid-related orphan receptor gamma (ROR-gamma) signaling pathway (AID 1159521; note: nearly all actives have a fitted effect of over 50% in size; note: potency is the fitted concentration of half-maximal effect). In short, it runs like this:
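RORγ antagonism is scored from reduced reporter luminescence in Tet-on CHO cells. Induction used 1 uM final doxycycline hyclate for 16 h at 37 C, following a 2 h compound exposure.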

Assay [9] is described as follows: qHTS assay to identify small molecule agonists of the AP-1 signaling pathway - cell viability counter screen (AID 1159525; calls by dose curve; note: nearly all actives have a fitted effect of over 55% in size). In short, it runs like this:
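AP-1-bla ME-180 cells in Opti-MEM with 0.5% dialyzed FBS, compound exposure 5 h at 37 C in 15-point titration. Viability read in the same wells as ATP content by CellTiter-Glo luminescence, normalised to tetra-n-octylammonium bromide and DMSO controls.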

Assay [10] can be described thus: qHTS assay to identify small molecule agonists of the AP-1 signaling pathway (AID 1159526; calls by dose curve).
Assay [11] deals with Retinoic acid receptor RXR-alpha (Homo sapiens) (UniProt P19793). The experiment in a line: qHTS assay to identify small molecule agonists of the RXR signaling pathway (AID 1159527; calls by dose curve; note: nearly all actives have a fitted effect of over 35% in size; note: potency is the fitted concentration of half-maximal effect). Put shortly: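 qHTS of the Tox21 10K library in GeneBLAzer RXR-alpha HEK 293T cells carrying a beta-lactamase reporter […]; 16 hr treatment, 9-cis retinoic acid as agonist control, FRET read-out.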

Assay [12] is described as follows: qHTS assay to identify small molecule agonists of the RXR signaling pathway - cell viability counter screen (AID 1159529). Note: nearly all actives have a fitted effect of over 50% in size. In short, it runs like this: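 Cell viability is measured by CellTiter-Glo luminescence, 30 min at room temperature, in wells already read for beta-lactamase. Engineered HEK 293T cells (RXR-alpha-UAS-bla) are dosed 16 hr at 37 C. Tetraoctyl ammonium bromide serves as positive control.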

A short description of assay [13]: qHTS assay to identify small molecule antagonists of the retinoid acid receptor (RAR) signaling pathway - cell viability counter screen (AID 1159551). Note: nearly all actives have a fitted effect of over 35% in size. In short, it runs like this:
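Retinol-stimulated (1 uM final) C3RL4 cells, compound 6 h, 37 C; readout CellTiter-Glo luminescence (ATP) after 30 min RT incubation.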

A short description of assay [14]: qHTS assay to identify small molecule antagonists of the retinoic acid receptor (RAR) signaling pathway (AID 1159552; note: nearly all actives have a fitted effect of over 50% in size). In short, it runs like this:
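Quantitative HTS in C3RL4 RARE-luciferase reporter cells. Compounds were added with 1 uM (final) retinol; luminescence was read after 6 hr.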

The nature of assay [15]: qHTS assay to identify small molecule agonists of the retinoic acid receptor (RAR) signaling pathway (AID 1159553). The note with it: C3RL4 RARE luciferase reporter, agonist, 6 h; activation: at 73.3 µM (top of the series) unless noted. In short, it runs like this:
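Reporter readout comes from luciferase under RARE control in C3RL4 cells; compound exposure lasts 6 hr at 37 C in 5% CO2, and luminescence is recorded following a 30 min room-temperature incubation with reagent.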

Chain of Retinoic acid receptor RXR-alpha (Homo sapiens) (P19793 whole entry, looked up): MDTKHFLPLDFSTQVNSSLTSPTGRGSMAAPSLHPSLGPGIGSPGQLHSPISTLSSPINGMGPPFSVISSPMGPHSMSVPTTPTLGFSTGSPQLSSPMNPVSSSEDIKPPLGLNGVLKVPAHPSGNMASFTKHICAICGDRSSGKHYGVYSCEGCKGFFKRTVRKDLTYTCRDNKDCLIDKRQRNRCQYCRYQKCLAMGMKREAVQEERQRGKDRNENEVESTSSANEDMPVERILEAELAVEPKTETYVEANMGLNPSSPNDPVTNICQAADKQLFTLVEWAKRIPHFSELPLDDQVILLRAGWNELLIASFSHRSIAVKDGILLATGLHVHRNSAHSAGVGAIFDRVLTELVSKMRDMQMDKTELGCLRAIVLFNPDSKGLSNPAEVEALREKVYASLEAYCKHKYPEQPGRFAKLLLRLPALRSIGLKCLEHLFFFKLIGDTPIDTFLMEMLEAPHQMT

As to `O=C(CCl)c1ccccc1`, the Potency result in [1], in assay [2], in assay [4], in [6], in assay [9] and in assay [11] was “inactive” throughout. The Potency entry in assay [12], in [13], in assay [14] and in [15] was “inactive” each time. The call in assay [3], in [5] and in assay [10] was inactive. Moreover, the Potency entry was “inactive and 61.1 µM (active)” in assay [7]; “inactive and 54.5 µM (active)” in assay [8].

With `N#CC(Br)Br`, the Potency result in [1], in [2], in assay [4], in [6], in assay [7] and in assay [8] was “inactive” in each case. For the same compound, the Potency result in [9], in assay [11], in assay [12], in assay [13], in assay [14] and in assay [15] was “inactive” in each case. In addition, the result in assay [3], in assay [5] and in assay [10] was inactive.

As to `O=[N+]([O-])c1cccc2ccccc12`, the Potency result in assay [1], in [2], in assay [4], in assay [6], in assay [7] and in assay [8] was “inactive” in each case. Also, the Potency entry in [9], in assay [11], in [12], in assay [13], in assay [14] and in assay [15] was “inactive” in each case. Also, the compound was called inactive in assay [3], in assay [5] and in assay [10].

Take `O=[N+]([O-])c1c(Cl)c(Cl)c(Cl)c(Cl)c1Cl`: the Potency result in assay [1], in assay [2], in [4], in assay [6], in [7] and in assay [8] was “inactive” in each case. The Potency result in [9], in assay [12], in assay [13], in [14] and in assay [15] was “inactive” in each case. The outcome in assay [3], in [5] and in [10] was inactive. For the same compound, the Potency in [11] was 6.89 µM (active) and inactive.

In the case of `Oc1ccc(-c2ccccc2)cc1`, the Potency entry in assay [1], in [2], in assay [4], in [6], in assay [7] and in assay [8] was “inactive” each time. Besides, the Potency result in assay [9], in assay [12], in [13] and in assay [14] was “inactive” throughout. Further, the result in assay [3], in assay [5] and in assay [10] was inactive. The Potency in [11] was 5.42 µM (active) and inactive.

Take `CCC(C)(C)c1ccc(O)cc1`: the Potency entry in [1], in assay [2], in [4], in assay [6], in assay [7] and in assay [8] was “inactive” throughout. Besides, the Potency entry in assay [9], in assay [11], in assay [12] and in assay [13] was “inactive” each time. For the same compound, the outcome in assay [3], in assay [5] and in [10] was inactive.

As to `C=CCc1ccc(OC)cc1`, the Potency entry in [1], in assay [2], in assay [4], in assay [6], in [7] and in [8] was “inactive” throughout. Besides, the Potency result in [9], in assay [11], in assay [12] and in [13] was “inactive” throughout. Further, the result in assay [3], in [5] and in assay [10] was inactive.

For `C=C(C)C(=O)OCC1CO1` (centres undefined), the Potency entry in assay [1], in assay [2], in assay [4], in assay [6], in assay [7] and in [8] was “inactive” throughout. Moreover, the Potency entry in assay [9], in assay [11], in assay [12], in assay [13], in assay [14] and in assay [15] was “inactive” throughout. Further, the outcome in assay [3], in assay [5] and in assay [10] was inactive.

Take `CCCCOCCOP(=O)(OCCOCCCC)OCCOCCCC`: the Potency entry in [1], in assay [4], in [6], in assay [7], in assay [8] and in [9] was “inactive” in each case. In addition, the Potency entry in [11], in assay [12], in assay [13], in assay [14] and in [15] was “inactive” in each case. In addition, the outcome in assay [3], in assay [5] and in assay [10] was inactive.
